# In PubChem BioAssay AID431 (Sanford-Burnham Center for Chemical Genomics, 2006):
# Screen size: about 63,000 compounds; about 1,100 (1.7%) were called active.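 How the source made its calls: active means compounds whose percent cytotoxicity in the single-dose primary screen, scaled between solvent and toxic-drug controls, exceeds 50; inactive means the rest.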 The entries come from a sample that favours actives as a whole. Potency and affinity values are given separately.
# Test: viability loss of HPDE-C7K cells – cell-based, fluorescence, HTS, primary screen (AID 431);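 further: 0% = DMSO solvent wells and 100% = doxorubicin-treated wells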
# Conditions: HPDE-C7K KRASV12 cells, Alamar Blue viability, 48 h; at 10 µM; stronger effect = higher value
row,SMILES,cytotoxicity
1,Cc1cc(NC(c2cccnc2)c2ccc3cccnc3c2O)no1 (stereo unspecified),24.3% (inactive)
2,CSC1=NCCN1C(=O)Cc1ccc(Cl)cc1,3.5% (inactive)
3,Cc1sc2nc(CN3CCOCC3)nc(N3CCC(C(N)=O)CC3)c2c1C,2.3% (inactive)
4,CCOC(=O)C1CCN(C(=O)COc2ccc(Br)cc2)CC1,6.3% (inactive)
5,CCOC(=O)C(C)Oc1cccc2c(=O)n(CC(=O)NCc3ccc4c(c3)OCO4)ccc12 (stereo unspecified),38.8% (inactive)
6,CC(=O)N1CCc2ccc(C(=O)CN3CCN(c4cccc(C)c4C)CC3)cc21,-16.3% (inactive)
7,CCN(CC)c1ccc(NC(=O)c2cnc3ccccn3c2=O)c(C)c1,3.9% (inactive)
8,COCc1cc(=O)[nH]c(Nc2nc(C)c3ccc(C)cc3n2)n1,2.4% (inactive)
9,CC1(N2CCCCC2)CC2(O)C(=[N+]1[O-])CCC/C2=N\O (stereo unspecified),15.9% (inactive)
10,CCCCC(=O)O[C@]1(C(=O)CO)CC[C@H]2[C@@H]3CCC4=CC(=O)CC[C@]4(C)[C@H]3[C@@H](O)C[C@@]21C,-3.2% (inactive)
11,COc1cc2c(cc1OC)C(c1cc(OC)c(OC)c(OC)c1)NCC2 (stereo unspecified),7.4% (inactive)
12,O=C(COc1cccc2cccnc12)Nc1nccs1,8.2% (inactive)
13,CCOC(=O)c1c(N)sc(=S)c2c1CCC2,10.6% (inactive)
14,N#CCCC12CCCCC1=Nc1ccccc12 (stereo unspecified),-11.5% (inactive)
15,Cc1ccc(/C(C#N)=C\c2cn(C)c3ccccc23)cc1,35.2% (inactive)
16,O=C(Nc1nc(-c2cccs2)c(-c2ccccc2)s1)c1ccco1,58.9% (active)
17,O=C(O)CCC(=O)N1CCN(c2cccc(Cl)c2)CC1,-6.3% (inactive)
18,O=C1COc2ccc(C(=O)c3ccccc3)cc2CN1,-4.7% (inactive)
19,CSc1ccc2[nH]c(=O)cc(C)c2c1,-15.6% (inactive)
20,COc1ccc(C(C)(C)C)cc1NC(=O)Nc1ccc2c(c1)OCO2,50.7% (active)
21,CCc1nnc(NC(=O)CSc2nnc(-c3ccoc3C)n2-c2ccc(C)cc2)s1,-6.5% (inactive)
22,Cc1nc2ccccc2c(=O)n1/N=C/c1cccnc1,20.1% (inactive)
23,O=C(c1cc(-c2ccccc2)nc2ccccc12)N1CCN(c2ccccn2)CC1,27.1% (inactive)
24,Cc1ccc(Nc2nc(CSc3nnnn3-c3ccccc3)cc(=O)[nH]2)cc1,23.4% (inactive)
25,CC(C)(C)OC(=O)N1CCC[C@@H]1C(=O)N1CCC(C(=O)O)CC1,8.3% (inactive)
26,CC[C@H](C)C(=O)O[C@H]1C[C@@H](C)C=C2C=C[C@H](C)[C@H](CC[C@@H]3C[C@@H](O)CC(=O)O3)[C@H]21,55.1% (active)

row,SMILES,cytotoxicity
1,C/C=C/COC(=O)c1[nH]c2c(c1C)C(=O)CC(c1ccco1)C2 (stereo unspecified),69.1% (active)
2,CCC1CCCCN1c1nc(-c2cccc(OC)c2O)nc2ccccc12 (stereo unspecified),8.3% (inactive)
3,CCOc1ccccc1N(CC(=O)NC1CCCC1)C(=O)CCCC(=O)Nc1ccccn1,-29.3% (inactive)
4,COc1ccc(NS(=O)(=O)c2cc(OC)ccc2NC(=O)c2cc(C)oc2C)cc1,48.5% (inactive)
5,N#Cc1cc2c(nc1SCC(=O)Nc1sc3c(c1C#N)CCC3)CCCCC2,23% (inactive)
6,CC(=O)c1c(C)[nH]c(C(=O)N2CCc3ccccc32)c1C,10.3% (inactive)
7,CC(C)(C)c1cc(CN2CCN(CCO)CC2)cc(C(C)(C)C)c1O,-4.4% (inactive)
8,COC(=O)c1ccc(-c2ccco2)n1Cc1nc(-c2ccc(OC)c(OC)c2)oc1C,74.4% (active)
9,CCCCOc1ccc(S(=O)(=O)Nc2cc(OC)ccc2OC)cc1,32.5% (inactive)
10,O=C(COC(=O)C(O)c1ccccc1)c1ccc2c(c1)OCCO2 (stereo unspecified),-14.7% (inactive)
11,CCCCS(=O)(=O)/C=C\C1C2C=CC(C2)C1S(=O)(=O)CCCC (stereo unspecified),-2.6% (inactive)
12,CCCn1c(SCC(=O)NC(C)(C)C)nnc1C(C)C,-5.9% (inactive)
13,Cc1nn(C(C)(C)C)c(OC(=O)c2cccs2)c1S(=O)(=O)c1ccccc1,64% (active)
14,CC1CCc2nc(NC(=O)c3ccco3)sc2C1 (stereo unspecified),-5.4% (inactive)
15,COc1ccc(-n2nnnc2SCC(=O)c2cccc(OC)c2)cc1,25.7% (inactive)
16,C=C(C)COc1ccc(-c2nc(N)nc(C)c2Oc2ccccc2OC)c(O)c1,1.4% (inactive)
17,O=C(O)Cn1cccc1C(=O)c1ccccc1,-0.1% (inactive)
18,COC(=O)c1ccc(CSc2nc3c(cnn3-c3ccc(C)c(C)c3)c(=O)[nH]2)o1,8% (inactive)
19,O=S(=O)(/C=C/c1ccccc1)n1cnc2ccccc21,40.1% (inactive)
20,CN1CC2=Cc3ccccc3OC23Oc2ccccc2C=C3C1,60.6% (active)
21,Cn1c(N2CCN(c3ccccn3)CC2)nc2c1c(=O)n(Cc1ccc(Cl)cc1)c(=O)n2C,70% (active)
22,CC(=O)C1=C(O)C(=O)N(CCN(C)C)C1c1ccc(Cl)cc1 (stereo unspecified),1% (inactive)
23,Cc1ccc(-c2cc(-c3ccccc3Cl)[nH]n2)c(O)c1,59.5% (active)
24,CC(C)Cn1c(N)c(C(=O)NCC2CCCO2)c2nc3ccccc3nc21 (stereo unspecified),22.7% (inactive)
25,COCc1cc(CN2CCCC2)c(O)c2ncccc12,-4.6% (inactive)
26,COc1ccc(-c2nnnn2-c2ccccc2OC)cc1,36.6% (inactive)

row,SMILES,cytotoxicity
1,CNC(=O)c1ccc(N(Cc2ccccc2C)S(C)(=O)=O)cc1,2.8% (inactive)
2,COCCn1nnnc1SCC(=O)N1CCCCC1,-12.2% (inactive)
3,COc1ccc(C2C(C(=O)NCC3CCCO3)CCC(=O)N2c2ccc3c(c2)OCO3)cc1 (stereo unspecified),-18.6% (inactive)
4,CCN(CC)CCNC(=O)c1c(C)oc2cc(Br)c(OC)cc12,15.1% (inactive)
5,Nc1c(S(=O)(=O)c2ccccc2)c2nc3ccccc3nc2n1/N=C/c1ccco1,45.3% (inactive)
6,COc1ccccc1C1(CC(=O)N2CCOCC2)CCOC(C(C)C)C1 (stereo unspecified),-15.3% (inactive)
7,CCN(CC(=O)N1CCOCC1)S(=O)(=O)c1ccc(C)cc1,-7.2% (inactive)
8,O=C(c1ccccc1)c1coc2ccc(O)c(Cl)c12,-15% (inactive)
9,Cc1cc(C)c(NC(=O)CN2CCN3CCCC3C2)c(C)c1 (stereo unspecified),2.9% (inactive)
10,COc1cccc(-c2cc(C(=O)N3CCN(c4ncccn4)CC3)c3ccccc3n2)c1,15.2% (inactive)
11,CCc1cccc(Nc2cc(C)nc3ncnn23)c1,-4.4% (inactive)
12,c1cn2cc(-c3ccc4c(c3)OCO4)nc2s1,15.3% (inactive)
13,CN1CCc2nc(SCC(=O)Nc3ccc(F)cc3)c(C#N)cc2C1,-5% (inactive)
14,CCC(c1nnnn1Cc1ccco1)N(CCc1ccccc1)Cc1cc2ccc(OC)cc2[nH]c1=O (stereo unspecified),50.4% (active)
15,CCOc1ccc(NC(=O)Cn2nnc(-c3ccccc3NC(=O)CC)n2)cc1,5.1% (inactive)
16,CCCC(=O)NCCc1nc2ccccc2n1C,-5.4% (inactive)
17,COc1ccc(CN(CCCN2CCOCC2)C(=O)Nc2ccccc2)cc1OC,13.2% (inactive)
18,CC(=O)C1=C(C)NC(SCC(=O)c2ccccc2)=C(C#N)C1CC(C)C (stereo unspecified),3.7% (inactive)
19,COc1cc(C(=O)O)ccc1OC(C)=O,-2.6% (inactive)
20,COC(=O)c1ccc(C2C(C#N)=C(N)Oc3cc(C)n(C)c(=O)c32)cc1 (stereo unspecified),-10.1% (inactive)
21,Cc1cccc(CN2CCN(C(=O)c3ccccc3F)CC2)c1,-6.8% (inactive)
22,Cc1[nH]nc(-c2ccc(O)cc2O)c1Oc1ccccc1,63.9% (active)
23,CN(CCCn1c(=S)[nH]c2ncccc2c1=O)Cc1ccccc1,-13.7% (inactive)
24,COc1ccc(CCn2c(N)c(C(=O)NCc3ccco3)c3nc4ccccc4nc32)cc1OC,57.5% (active)
25,COc1cccc2cc(C(=O)C3=C(O)C(=O)N(CCCN4CCOCC4)C3c3ccncc3)oc12 (stereo unspecified),3.9% (inactive)
26,O=C(NC1CCCC1)c1sc(=S)n2c1[nH]c(=O)c1ccccc12,68.9% (active)

row,SMILES,cytotoxicity
1,COc1ccc(CCNS(=O)(=O)c2cccc(F)c2)cc1OC,-5.1% (inactive)
2,Cc1ccc(-c2nnc3ccc(SCC(=O)N4CCCCC4)nn23)cc1,-7% (inactive)
3,COc1ccc(N2CC(O)=C(c3nc4ccccc4s3)C2=N)c(OC)c1,11.5% (inactive)
4,O=C(Oc1ccc2c(c1)OCO2)c1cccs1,-6% (inactive)
5,Cc1ccc(C)c(S(=O)(=O)C(C#N)c2nc3ccccc3nc2N2CCOCC2)c1 (stereo unspecified),-1.1% (inactive)
6,COc1ccc(OCCC(=O)Nc2cc(C)on2)cc1,1.4% (inactive)
7,COc1ccccc1N1C(=O)C2C3C=CC(C3)C2(C)C1=O (stereo unspecified),-3.4% (inactive)
8,CCc1nc2sc3c(c2c(=O)n1N)CCC3,-6.1% (inactive)
9,CCN(CC)c1ccc2cc(-c3nc4ccccc4n3C)c(=O)oc2c1,53.3% (active)
10,Cc1occc1-c1nnc(SCc2nc3ccccc3c(=O)n2CC#N)n1C,-5.4% (inactive)
11,CCCn1c(=O)c(C(=O)Nc2nnc(CC)s2)c(O)c2ccccc21,14.3% (inactive)
12,CCCCOc1ccc(C(=O)NC)cc1,-11.7% (inactive)
13,COc1cc(NC(=O)NCc2ccncc2)cc(OC)c1OC,-5.3% (inactive)
14,Cn1c(NCC(O)c2ccccc2)nc2c1c(=O)n(Cc1ccc(Cl)cc1)c(=O)n2C (stereo unspecified),50.4% (active)
15,O=C1CCN(Cc2nnnn2CC2CCCO2)c2ccccc2N1 (stereo unspecified),-13.4% (inactive)
16,Cc1nc2ccc3nc(NC(=O)c4ccc5c(c4)OCCO5)sc3c2s1,-0.1% (inactive)
17,O=S(=O)(Nc1ccc(-c2cn3ccsc3n2)cc1)c1ccc2c(c1)OCCO2,53.9% (active)
18,Clc1ccc2nc(NC3=NCN(CCN4CCOCC4)CN3)nc(-c3ccccc3)c2c1,8.5% (inactive)
19,COc1ccc(C(=O)NCCn2ccc3ccccc32)c(OC)c1,-8.9% (inactive)
20,CCOc1ccc(Nc2cc(C)nc(-n3nc(C)cc3C)n2)cc1,40.7% (inactive)
21,Cc1csc(NC(=O)c2nc3nc(C)cc(C)n3n2)n1,-16.1% (inactive)
22,CCc1ccc(Cn2nnc(C(=O)Nc3cccc(C)c3)c2N)cc1,-0.7% (inactive)
23,CCOC(=O)C(NC(=O)c1ccccc1)=C1C=C(C)OC(C)=C1,-13.9% (inactive)
